In the library only some 9.2% were active in any assay of this set; here they are far more common.
HTT aggregate – reduces HttQ103-GFP aggregates in PC12 cells | PC12 HttQ103-GFP aggregates, Acumen cytometry, 40 h | Potency, µM (series often up to 46.1 µM), inactives show at the top dose activity change, negative = inhibition, hits mostly inhibitors | 220,000 compounds, 1.1% hits | AID 1688; active means well fitted curve in the direction sought with a large enough effect; inconclusive means small, poorly fitted or top-dose-only effect, or another doubt; inactive means no such curve, though single readings can be large; an effect the other way counts as inactive or inconclusive; further: on the % scale 0 is the no-effect control and ±100 the full control effect; nearly all actives have a fitted effect of over 60% in size
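Read-out: GFP aggregate count by laser scanning cytometer (488 nm excitation, 500-530 nm emission, 1–25 µm objects >6 SD above background). Cells: PC12, inducible HTTex1-Q103-GFP, 100 nM tebufenozide; compounds titrated.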
ALDH1A1 block – blocks purified human ALDH1A1 activity | Potency, µM (highest dose often 75.3 µM), for inactives: at the top dose activity, negative = inhibition, usual class: inhibitors | P00352 | 220,000 compounds, 7.3% hits | Purified ALDH1A1, NADH fluorescence, propionaldehyde substrate;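 further: plate controls were no enzyme wells and a reference inhibitor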
HPGD inh – blocks human HPGD enzyme activity | P15428 | purified HPGD, NADH fluorescence kinetic, PGE2 substrate | Potency, µM, inactives show top-dose activity change, negative = inhibition, most hits filed as inhibitors | 150,000 compounds, 4.3% hits; further: on the % scale 0 is the no-effect control and ±100 the full control effect
Target sequence (P15428 whole entry, looked up): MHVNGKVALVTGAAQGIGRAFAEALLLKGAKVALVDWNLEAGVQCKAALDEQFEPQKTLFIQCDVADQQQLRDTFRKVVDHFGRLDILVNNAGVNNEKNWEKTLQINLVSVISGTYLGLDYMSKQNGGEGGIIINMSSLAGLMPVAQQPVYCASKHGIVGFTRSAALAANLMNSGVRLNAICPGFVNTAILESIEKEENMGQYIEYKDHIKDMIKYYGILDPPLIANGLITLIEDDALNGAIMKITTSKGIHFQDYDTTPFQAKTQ
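NADH formation kinetics: reaction with 30 uM PGE2 and 1 mM NAD+ (final), 20 nM enzyme, Tris-HCl pH 8 with Tween 20, after 15 min compound preincubation at room temperature. Fluorescence change, last versus first of five reads.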
HTT ATP protect – protects HTT-Q103 PC12 cells, measured by ATP. Potency, µM (titrated, usually from 56.4 µM), inactives show cytoprotection (ATP increase), usual class: activators. AID 1471. PC12 HTT-Q103 induced, cytoprotection, ATP luminescence, 40 h. 230,000 compounds, 0.14% hits; active means well fitted curve in the direction sought with a large enough effect; inconclusive means small, poorly fitted or top-dose-only effect, or another doubt; inactive means no such curve, though single readings can be large; an effect the other way counts as inactive or inconclusive; further: % of control where 0% means no effect; nearly all actives have a fitted effect of over 45% in size
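Stable PC12 Q103-GFP cells in serum-supplemented, phenol red-free DMEM; induction by tebufenozide at 100 nM final; compound dose series; cell viability quantified luminescently from ATP.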
JMJD2E inh – inhibitors of human JMJD2E histone demethylase | B2RXH2 | JMJD2E catalytic domain, FDH-coupled NADH fluorescence (FDH is formaldehyde dehydrogenase) | Potency, µM (top dose mostly 57.1 µM), for inactives: top-dose activity change, negative = inhibition, hits mostly inhibitors | 230,000 compounds, 1.6% hits | AID 2147;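 further: 0% = wells with enzyme and -100% = buffer wells without enzyme; nearly all actives have a fitted effect of over 50% in size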
Target sequence (B2RXH2 1-337 limits assumed): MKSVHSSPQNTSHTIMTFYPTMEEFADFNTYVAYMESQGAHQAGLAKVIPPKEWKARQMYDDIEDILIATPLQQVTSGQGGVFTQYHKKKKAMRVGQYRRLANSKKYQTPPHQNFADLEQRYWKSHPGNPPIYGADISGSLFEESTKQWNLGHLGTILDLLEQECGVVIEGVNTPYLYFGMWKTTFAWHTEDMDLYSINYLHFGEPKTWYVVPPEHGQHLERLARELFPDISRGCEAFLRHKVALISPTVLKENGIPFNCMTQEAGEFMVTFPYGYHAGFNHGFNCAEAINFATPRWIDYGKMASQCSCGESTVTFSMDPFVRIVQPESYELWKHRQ
Lamin A splicing – modulators of lamin A splicing. HeLa LMNA splicing GFP/RFP minigene ratio, 48 h. Potency, µM (doses to about 46.1 µM), for inactives: at the top dose ratio change, negative = inhibition, most hits filed as inhibitors. 200,000 compounds, 0.01% hits; active means well fitted inhibition curve with a large enough effect in the signal ratio, with a control signal flat, not every such curve was filed as active; inconclusive means small, poorly fitted or top-dose-only effect, or effect the other way, or a change in a side signal; the % refers to the signal ratio; further: on the % scale 0 is the no-effect control and ±100 the full control effect
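Read-out is the ratio of GFP to DsRed2 object intensity, acquired by 488 nm laser-scanning cytometry on HeLa lamin A-EGFP minigene reporter cells. Compound incubation 48 hrs at 37 °C in Opti-MEM with 2% FBS; DMSO 0.5% final.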
Numbers without * were called inactive; ? = inconclusive; · = not tested or not shown; [ ] = another dose, or the depositor's remark. Unless noted, the call rests on the fitted dose curve; in most records, active means well fitted inhibition curve with a large enough effect (not every such curve was filed as active); inconclusive means small, poorly fitted or top-dose-only effect, or another doubt; inactive means no such curve, though single readings can be large or run the other way. Potency means the concentration at half of the fitted maximal effect.

SMILES | HTT aggregate | ALDH1A1 block | HPGD inh | HTT ATP protect | JMJD2E inh | Lamin A splicing
COc1ccc(S(=O)(=O)CCC(=O)O)cc1 | 2.2µM* | 4% | 0% | -28% | 1% | 14%
Cc1ccc(CNC(=O)COCc2cc(-c3ccc4c(c3)OCO4)on2)cc1 | · | · | · | · | · | -5%[46 µM]
CCOc1ccc(CNC(=O)Cn2nc(C)c3nn(-c4ccc(Cl)cc4)c(C)c3c2=O)cc1 | · | · | · | · | · | -8%[46 µM]
Cc1nc2[nH]c(=S)[nH]c2cc1Br | 15% | 18µM* | ? | 10% | -1% | ?
O=C(CN1CCCCC1)Nc1ccccc1-c1ccccc1 | -3% | 19µM* | -19% | -79% | -2% | 7%
CCCCn1c2c(c(=O)n(C)c1=O)C(c1ccc(OC)cc1)N1CCCCCC1=N2 (centres undefined) | 5% | 0.14µM* | -11% | -68% | ? | 2%
CCOC(=O)c1c(C)[nH]c(CCC(=O)NCc2ccccc2C)c1C | · | · | · | · | · | -7%[46 µM]
CCOc1ccc(-c2cn3c(n2)sc2cc(C(=O)NCCCN4CCCCC4)ccc23)cc1 | · | · | · | · | · | -6%[46 µM]
COc1ccc2[nH]cc(CCNc3nc(-c4ccccc4CN(C)C)nc4ccccc34)c2c1 | · | ? | -18% | -39% | ? | ?
CCS(=O)(=O)c1ccc(NC(=O)c2ccccc2Cl)c(O)c1 | 15% | 16µM* | -20% | 13%[10 µM] | 2% | 2%
COC(=O)C(C(=O)OC)[C@@H]1c2ccccc2[C@H]2C(=C[C@@H](C)[C@H]3C(=O)N(c4ccccc4)C(=O)[C@H]32)N1C(=O)OC | · | ? | -4% | -33%[10 µM] | 9%[11.4 µM] | ?
CN1CCc2cc(O)c(O)cc2C(c2ccccc2)C1 (centres undefined) | · | -3% | 8% | · | 20µM* | ?
CN(c1ccccc1)S(=O)(=O)c1ccc(NC(=S)NC(=O)c2ccccc2)cc1 | ? | 10µM* | -20% | 3% | -15% | ?
O=C(NC(=S)Nc1ccc(S(=O)(=O)Nc2ccccc2)cc1)C1CC1 | -13% | 22µM* | · | -5%[10 µM] | -20% | 10%[46 µM]
O=C(O)C1CCCN1S(=O)(=O)c1cccc2cccnc12 (centres undefined) | · | · | · | 1% | · | ·
COc1ccc(-c2nnc(SCC(=O)NCCc3ccccc3)nc2-c2ccc(OC)cc2)cc1 | · | · | · | · | · | 10%[46 µM]
C=CCC(C)(O)C(=O)OCC (centres undefined) | · | -16% | -6% | 23% | -7% | ·
CC(C)Cn1c(-c2csc3c2CCCC3)n[nH]c1=S | -21% | 35µM* | 28µM* | -8% | ? | 7%
O=c1c2c([N+](=O)[O-])cc([N+](=O)[O-])cc2sn1-c1ccc(Br)cc1 | 6% | 1.4µM* | 2.2µM* | 5%[10 µM] | 3.5µM* | -15%
O=C(Cn1nnc2ccccc2c1=O)N1CCCc2ccccc21 | -3% | ? | -5% | 0% | -1% | 5%
C=CCNC(=S)N1CCN(c2ccc([N+](=O)[O-])cc2)CC1 | 23%[9.22 µM] | ? | · | 27%[10 µM] | 4% | ?
CCc1noc(C)c1C(=O)N1CCCC(C(=O)c2ccc(OC)c(F)c2)C1 (centres undefined) | -4%[9.22 µM] | 7.1µM* | · | 3%[10 µM] | -1% | ?
O=P(O)(OCc1ccccc1)OCc1ccccc1 | · | 4% | -5% | -6% | · | ·
CC(C)OC(=O)c1cccc(C(=O)OCc2ccco2)n1 | 31% | 8.9µM* | -7% | -26% | -4% | ?
Cn1nc(CC(=O)N2CCN(c3ccccc3)CC2)c2ccccc2c1=O | -13% | -3% | -27% | -10%[0.074 µM] | -3% | ?
SMILES | HTT aggregate | ALDH1A1 block | HPGD inh | HTT ATP protect | JMJD2E inh | Lamin A splicing
COc1ccc(-c2nn3c(COc4ccccc4)nnc3s2)cc1OC | 18% | ? | ? | -68% | ? | 3%
COc1cccc(CSc2nc3ccccc3cc2C=O)c1 | -4% | ? | 13µM* | -28% | -5% | ?
Cc1cccc(CN2CCc3c(OCC(=O)N4CCCc5ccccc54)cccc3C2=O)c1 | ? | 16µM* | -25% | -9%[10 µM] | -4% | ?
CCN(CC)c1ccc(/C=C2/C(=O)ON=C2C)cc1 | -1% | 1.5µM* | -19% | 7%[10 µM] | 5% | -10%
Cc1cccc(NC(=O)CN2CCN(CC(=O)Nc3cccc(C)c3)CC2)c1 | 14% | 20µM* | -2% | -6% | -4% | 4%
COc1cccc(S(=O)(=O)Nc2ccc(C(=O)N3CCCCCC3)cc2)c1 | -18% | 22µM* | · | -33% | 6% | ·
CC(C)N1CCc2c(sc(NC(=S)NC(=O)c3ccccc3)c2C#N)C1 | 2% | 13µM* | ? | -2%[10 µM] | -5% | -11%
CCOC(=O)C1CCN(c2c(NCc3ccc(C(=O)NCCC(C)C)cc3)c(=O)c2=O)CC1 | 5% | -12% | 3.5µM* | -5% | 10% | 6%
CC12C=C(/C=C/c3ccc(C(F)(F)F)cc3)C(C)(C1)C(c1ccc(C(F)(F)F)cc1)CC2=O (centres undefined) | · | 10%[13.5 µM] | · | -7%[10 µM] | · | ·
CCOC(=O)C1(C)C=C(Nc2ccc(O)cc2)C(=O)N1c1ccc(O)cc1 (centres undefined) | 17%[9.22 µM] | 3.5µM* | -6% | 8%[10 µM] | 0% | ?
CC1CN(C(=O)c2ccc3c(c2)OCO3)CC(C)O1 (centres undefined) | -4% | 13% | 25µM* | 6%[10 µM] | -1% | -2%
C1CCN(CC[C@@H]2CCCCN2)CC1 | · | 7%[13.5 µM] | -8% | -6%[10 µM] | · | ·
Nc1nc(Cl)nc2c1ncn2[C@@H]1O[C@@H](COP(=O)(O)OP(=O)(O)OP(=O)(O)O)[C@@H](O)[C@H]1O | · | · | · | -26%[1.9 µM] | · | ·
O=C(c1ccc(Cl)cc1)N1CCCOC1 | 4% | 18% | 8.9µM* | 2%[10 µM] | 3% | 10%
CCOC(=O)C1=C(C)N=C2SC(C)C(=O)N2C1c1ccc(OC(C)=O)c(OCC)c1 (centres undefined) | -9% | 4% | -1% | 15%[10 µM] | 7% | -7%
CC(C)NC(=O)CCNC(=O)c1ccc(F)cc1 | -7% | 2.8µM* | -6% | -28% | 6% | 5%
COc1cccc2sc(N(Cc3cccnc3)C(=O)C3COc4ccccc4O3)nc12 (centres undefined) | · | · | · | · | · | -29%[46 µM]
Cc1sccc1C1C(C#N)=C(N)SC(N)=C1C#N | 13% | 10µM* | -16% | 5%[1.9 µM] | -4% | 12%
Cc1cccc(N2CCN(C(=O)CN3CCOc4ccccc43)CC2C)c1 (centres undefined) | 10% | ? | 0% | -1% | -3% | 3%
O=C(O)[C@H](Cc1ccc(O)c([N+](=O)[O-])c1)N1C(=O)c2ccccc2C1=O | · | -2%[13.5 µM] | -8% | -15%[10 µM] | · | ·
COc1cc(Cl)c(C)cc1NC(=O)CNC(=O)Cn1cnc2ccccc2c1=O | ? | -4% | ? | 3%[10 µM] | 3% | 2%

Screening results deposited in PubChem by National Center for Advancing Translational Sciences (NCATS).
